# Several values for one entry are separate records, joined by “and”; a condition that tells them apart may be missing. Equal values may be shown once. Inconclusive results are not listed. Where a call stands in place of a potency, no number is given. A structure can be active in one record and inactive in another. Activity calls are given as the source filed them. Unless noted, calls come from the whole dose curve; as a rule, active = well fitted cell-killing curve with a large enough effect in the repeat runs; inconclusive = weak or mixed curves, or effect the other way; inactive = no such curve, though single readings can be large or run the other way.
# Target: Vitamin D3 receptor (Homo sapiens) (UniProt P11473)
# Assay: qHTS assay to identify small molecule agonists of the vitamin D receptor (VDR) signaling pathway (AID 743222; calls by dose curve)
# Details: HEK293T VDR-UAS-bla, beta-lactamase FRET ratio, 16 h; series mostly up to 63.5 µM
# Outline: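 Agonist activity measured in VDR-bla reporter cells. Exposure 16 h, 37C, 5% CO2; detection by B/G FRET substrate, 2 h RT.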
# Chain of Vitamin D3 receptor (Homo sapiens) (P11473 whole entry, looked up): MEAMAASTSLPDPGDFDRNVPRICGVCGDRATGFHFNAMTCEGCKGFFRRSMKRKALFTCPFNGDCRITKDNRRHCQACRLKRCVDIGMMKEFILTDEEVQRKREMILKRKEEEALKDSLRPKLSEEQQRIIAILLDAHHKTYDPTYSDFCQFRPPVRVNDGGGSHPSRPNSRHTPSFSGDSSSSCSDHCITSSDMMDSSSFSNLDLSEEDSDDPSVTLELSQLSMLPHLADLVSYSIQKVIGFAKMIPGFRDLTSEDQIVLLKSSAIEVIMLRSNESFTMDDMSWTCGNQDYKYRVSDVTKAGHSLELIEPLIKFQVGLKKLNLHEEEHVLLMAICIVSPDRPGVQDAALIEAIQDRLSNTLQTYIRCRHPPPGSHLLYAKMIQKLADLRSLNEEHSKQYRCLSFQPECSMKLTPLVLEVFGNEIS
row,SMILES,outcome
1,CCCOc1nn(C(=O)NS(=O)(=O)c2ccccc2C(=O)OC)c(=O)n1C,inactive
2,CCCCCCC(=O)CCCCCC/C=C/C[C@@H](O)[C@H](O)[C@@](N)(CO)C(=O)O,inactive
3,CCOC1Oc2ccc(OS(C)(=O)=O)cc2C1(C)C (configuration not stated),inactive
4,CC(C)c1ccc(O)cc1,inactive
5,ClC(Cl)(Cl)Cl,inactive
6,CN=CNc1ccc(C)cc1C,inactive
7,CCOC(=O)C(Cl)Cc1cc(-n2nc(C)n(C(F)F)c2=O)c(F)cc1Cl (configuration not stated),inactive
8,N#CN,inactive
9,CC(C)C(C)(N)C#N (configuration not stated),inactive
10,C=C(Cl)CSC(=S)N(CC)CC,inactive
11,O=C1C2CC=CCC2C(=O)N1SC(Cl)(Cl)Cl (configuration not stated),inactive

# Target: Vitamin D3 receptor (Homo sapiens) (UniProt P11473)
# Assay: qHTS assay to identify small molecule antagonists of the vitamin D receptor (VDR) signaling pathway (AID 743223; active = well fitted inhibition curve with a large enough effect in the signal ratio in the repeat runs, not every such curve was filed as active; the % refers to the signal ratio)
# Details: VDR-UAS-bla HEK293T, beta-lactamase FRET ratio, 16 h; series mostly up to 61 µM
# Outline: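 Fluorescence from LiveBLAzer B/G FRET substrate, read after 2 h at room temperature, reflects beta-lactamase reporter activity in VDR-bla cells treated 16 h at 37C with compounds and agonist 1alpha,25-dihydroxyvitamin D3 (3 nM final).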
row,SMILES,outcome
1,CCOC(=O)Nc1cccc(OC(=O)Nc2ccccc2)c1,inactive
2,CC(C)(C)C(=O)C(Cl)Cl,inactive
3,CCCCCCC(=O)CCCCCC/C=C/C[C@@H](O)[C@H](O)[C@@](N)(CO)C(=O)O,inactive
4,CC(C)c1ccc(O)cc1,inactive
5,Cl/C=C/CCl,inactive
6,ClC(Cl)(Cl)Cl,inactive
7,O=P(O)(O)CN(CP(=O)(O)O)CP(=O)(O)O,inactive
8,CN=CNc1ccc(C)cc1C,inactive
9,CCOC(=O)C(Cl)Cc1cc(-n2nc(C)n(C(F)F)c2=O)c(F)cc1Cl (configuration not stated),inactive
10,C=C(C)[C@H]1CN[C@H](C(=O)O)[C@H]1CC(=O)O,inactive
11,O=C(O)CBr,inactive
12,CC#Cc1cc(C)nc(Nc2ccccc2)n1,inactive
13,N#CN,inactive
14,C=C(Cl)CSC(=S)N(CC)CC,inactive
15,CCN[C@@H](C)Cc1ccccc1,inactive
16,O=C1C2CC=CCC2C(=O)N1SC(Cl)(Cl)Cl (configuration not stated),inactive

# Tested on: not listed separately
# Assay: qHTS assay to identify small molecule agonists of the vitamin D receptor (VDR) signaling pathway - cell viability counter screen (AID 743224); note: nearly all actives have a fitted effect of over 50% in size; note: potency is the fitted concentration of half-maximal effect
# Details: VDR-bla HEK293T viability, CellTiter-Glo luminescence, 16 h; series mostly up to 62.6 µM
# Outline: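 VDR-bla cell line, quantitative HTS format; 16 h compound incubation (37C, 5% CO2); ATP-based CellTiter-Glo luminescence measured in the reporter assay wells.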
SMILES,Potency,"activity change, negative = cytotoxicity"
CCCOc1nn(C(=O)NS(=O)(=O)c2ccccc2C(=O)OC)c(=O)n1C,inactive,–
CCOC(=O)Nc1cccc(OC(=O)Nc2ccccc2)c1,inactive,–
CC(C)(C)C(=O)C(Cl)Cl,inactive,–
CCCCCCC(=O)CCCCCC/C=C/C[C@@H](O)[C@H](O)[C@@](N)(CO)C(=O)O,inactive,–
CCOC1Oc2ccc(OS(C)(=O)=O)cc2C1(C)C (configuration not stated),inactive,–
CC(C)c1ccc(O)cc1,inactive,–
CCOC(=O)COc1ccc(Cl)cc1Cl,inactive,–
CCc1ccc(C2CCNCC2)cc1,inactive,–
Cl/C=C/CCl,inactive,–
N#CN=C1SCCN1Cc1ccc(Cl)nc1,inactive,–
BrCCc1ccccc1,inactive,–
ClC(Cl)(Cl)Cl,inactive,–
Brc1c(Br)c(Br)c(Br)c(Br)c1Br,–,9.04% [at 5.95 µM] (inactive)
O=P(O)(O)CN(CP(=O)(O)O)CP(=O)(O)O,inactive,–
O=C(CCl)NCO,inactive,–
CN=CNc1ccc(C)cc1C,inactive,–
CC[C@@H](CO)NC(=O)[C@@H]1C=C2c3cccc4[nH]cc(c34)C[C@H]2N(C)C1,inactive,–
CCC(C)(C#N)N=NC(C)(C#N)CC (configuration not stated),inactive,–

SMILES,Potency,"activity change, negative = cytotoxicity"
C=CCCC#N,inactive,–
O=c1[nH]oc2c1CCNC2,inactive,–
CCOC(=O)C(Cl)Cc1cc(-n2nc(C)n(C(F)F)c2=O)c(F)cc1Cl (configuration not stated),inactive,–
CC(=O)CN(CC(C)=O)N=O,inactive,–
C=C(C)[C@H]1CN[C@H](C(=O)O)[C@H]1CC(=O)O,inactive,–
O=C(O)CBr,inactive,–
CC#Cc1cc(C)nc(Nc2ccccc2)n1,inactive,–
[P]#[In],inactive,–
O=C/C=C/c1ccco1,inactive,–
C/C=C/CC#N,inactive,–
N#CN,inactive,–
CC(C)C(C)(N)C#N (configuration not stated),inactive,–
CCCOC(=O)c1cncn1C(C)c1ccccc1 (configuration not stated),inactive,–
C=C(Cl)CSC(=S)N(CC)CC,inactive,–
CCN[C@@H](C)Cc1ccccc1,inactive,–
O=C1C2CC=CCC2C(=O)N1SC(Cl)(Cl)Cl (configuration not stated),inactive and 6.81 µM (active),–
CCC1(CC)C(=O)C=CNC1=O,inactive,–

# — PubChem BioAssay (Tox21)
